Experimental data as given in PubChem BioAssay (EPA / NIEHS).
Inconclusive results are not listed. Calls of active or inactive are those of the source. The calls were made as follows: active = hit-call score of the fitted dose curve at least 0.9, where 1 is the maximum; inconclusive = response in the unintended direction; inactive = score below 0.9.

Legend:
[1] = TOX21_p53_BLA_p2_viability: Viability Assessment in the Tox21 HCT-116 p53 Agonism Beta-lactamase Assay, Phase 2 (AID 2283591);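 also: compound exposure lasted 16 h at 37 °C; actives lower the ATP signal meaning cytotoxicity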
Outline: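 HCT116 p53-bla cells, 4000/well, dosed after 5 h plating (217-fold dilution of DMSO stocks) and incubated 16 h at 37C. Viability taken as cellular ATP by CellTiter-Glo luminescence after 30 min RT; signal loss marks cytotoxicity.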

[2] = TOX21_p53_BLA_p3_viability: Viability Assessment in the Tox21 HCT-116 p53 Agonism Beta-lactamase Assay, Phase 3 (AID 2283593);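 also: cells exposed to compound for 16 h before reading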
Outline: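 HCT116 cells, 4000/well, dosed 5 h after plating by pin transfer (217-fold dilution from DMSO stock) and incubated 16 h at 37C, 5% CO2. Viability read as ATP luminescence with CellTiter-Glo after 30 min at room temperature.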

[3] = target: Cellular tumor antigen p53 (Homo sapiens) (UniProt P04637); test: TOX21_p53_BLA_p3_ratio: Tox21 HCT-116 p53 Agonism Beta-lactamase Assay, Ratio, Phase 3 (AID 2283596)
Cellular tumor antigen p53 (Homo sapiens), sequence (P04637 whole entry, looked up): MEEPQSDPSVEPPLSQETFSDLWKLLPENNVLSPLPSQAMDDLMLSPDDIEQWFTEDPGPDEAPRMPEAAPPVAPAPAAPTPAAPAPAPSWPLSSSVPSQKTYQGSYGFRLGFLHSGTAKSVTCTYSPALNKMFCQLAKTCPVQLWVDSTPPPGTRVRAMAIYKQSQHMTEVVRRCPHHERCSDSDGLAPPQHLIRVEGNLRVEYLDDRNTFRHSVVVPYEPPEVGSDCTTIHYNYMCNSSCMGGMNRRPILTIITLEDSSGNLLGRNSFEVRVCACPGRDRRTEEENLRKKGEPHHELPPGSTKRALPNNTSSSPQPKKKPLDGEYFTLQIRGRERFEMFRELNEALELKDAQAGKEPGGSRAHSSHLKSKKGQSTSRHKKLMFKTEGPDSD
Outline: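 Cells were seeded at 4000/well, rested 5 h at 37C, then dosed with DMSO compound solutions (217-fold dilution) for 16 h. CCF4-AM substrate was loaded for 2 h at room temperature, and the 460/530 nm emission ratio was fitted for gain of signal versus DMSO.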

[4] = target: Cellular tumor antigen p53 (Homo sapiens) (UniProt P04637); test: TOX21_p53_BLA_p5_ratio: Tox21 HCT-116 p53 Agonism Beta-lactamase Assay, Ratio, Phase 5 (AID 2283599)
Outline: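 HCT-116 p53-bla cells (4000/well) plated 5 h, dosed with compound (217-fold DMSO dilution) for 16 h at 37 C; CCF4-AM substrate 2 h at room temperature. Activity is the 460/530 nm emission ratio (405 nm excitation), fitted in gain-of-signal direction versus DMSO.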

[5] = TOX21_p53_BLA_p5_viability: Viability Assessment in the Tox21 HCT-116 p53 Agonism Beta-lactamase Assay, Phase 5 (AID 2283600)
Outline: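 Luciferase-coupled ATP quantitation of cells treated for 16 h (37C, 5% CO2) with test chemicals delivered in DMSO via a 217-fold dilution; 4000 cells/well; reagent incubated 30 min at room temperature before luminescence reading.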

[6] = target: Cellular tumor antigen p53 (Homo sapiens) (UniProt P04637); test: TOX21_p53_BLA_p4_ratio: Tox21 HCT-116 p53 Agonism Beta-lactamase Assay, Ratio, Phase 4 (AID 2283601)
Outline: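 HCT-116 p53 beta-lactamase reporter cells (4000/well) preincubated 5 h, then compound (217-fold dilution of DMSO stock) for 16 h at 37C. CCF4-AM substrate added 2 h at room temperature; 460/530 nm emission ratio fitted upward versus DMSO.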

[7] = TOX21_p53_BLA_p4_viability: Viability Assessment in the Tox21 HCT-116 p53 Agonism Beta-lactamase Assay, Phase 4 (AID 2283597);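 also: hits lower the luminescence signal meaning cytotoxicity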
Outline: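 Cytotoxicity was inferred from loss of CellTiter-Glo luminescence. HCT116 cells had been dosed with compounds after 5 h plating, incubated 16 h at 37C and 5% CO2, and exposed to the CCF4-AM substrate for 2 h.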

Measured: AC50

COc1ccc2c(c1OC)C(=O)O[C@@H]2[C@H]1c2cc3c(cc2CCN1C)OCO3
inactive: [1] | [2] | [3] | [4] | [5] | [6]

Cc1nnc2n1-c1ccc(Cl)cc1C(c1ccccc1)=NC2
inactive: [1] | [3] | [7] | [4] | [6]

SCc1ccccc1
inactive: [1] | [2] | [4] | [6]

Cc1cccc(N)c1C
inactive: [1] | [7] | [4] | [5]

CC(C)(C)C(=O)Cl
inactive: [1] | [3] | [4] | [5] | [6]

CCCCC(=O)Cl
inactive: [1] | [3] | [7]

Cc1nnc2n1-c1sc(CCC(=O)N3CCOCC3)cc1C(c1ccccc1Cl)=NC2
inactive: [1] | [3] | [7] | [4] | [5]

CCc1cc(OC)c(C[C@@H](C)N)cc1OC
inactive: [1] | [7] | [4] | [6]

Nc1ccccc1Cl
inactive: [1] | [3] | [7]

O=C(Cl)C(Cl)(Cl)Cl
inactive: [1] | [3] | [7] | [5] | [6]

O=[N+]([O-])c1ccccc1-c1ccccc1
inactive: [1] | [3] | [4] | [5]

COC(C)(C)CCCC(C)C/C=C/C(C)=C/C(=O)OC(C)C (configuration not stated)
inactive: [1] | [3] | [7] | [4] | [5] | [6]

CNC(=O)Oc1ccccc1C(C)C
inactive: [1] | [3] | [6]

CN1CC[C@]23c4c5ccc(O)c4O[C@H]2[C@@H](O)CC[C@H]3[C@H]1C5
inactive: [1] | [3] | [7] | [4]

O=[N+]([O-])c1ccc(Cl)c(Cl)c1Cl
inactive: [1] | [2] | [4] | [5]

CCCCCON=O
inactive: [1] | [3] | [4]

C[C@H]1O[C@H](OC2[C@@H](O)[C@@H](O)C(O)[C@H](O)[C@H]2O)[C@@H](N)C[C@@H]1N=C(N)C(=O)O (some centres not stated)
inactive: [1] | [2] | [4]

CC(Cl)(Cl)Cl
inactive: [1] | [2] | [4]

O=C(Nc1ccccc1)N(Cc1ccc(Cl)cc1)C1CCCC1
inactive: [1] | [2] | [4] | [5] | [6]

CC(=O)[C@H]1CC[C@H]2[C@@H]3CC[C@H]4C[C@H](O)CC[C@]4(C)[C@H]3C(=O)C[C@]12C
inactive: [1] | [7]

CCCC(C)(COC(N)=O)COC(N)=O
inactive: [1] | [3] | [7] | [4] | [5]

O=[N+]([O-])c1cc(Cl)c(Cl)c(Cl)c1
inactive: [1] | [3] | [4] | [5]

C[N+](C)(C)C
inactive: [1] | [2] | [4] | [5]

CCC1(CC)C(=O)C=CNC1=O
inactive: [1] | [3] | [7] | [4] | [6]

CCCBr
inactive: [1] | [7] | [4]

O=C1NCN(c2ccccc2)C12CCN(CC1COc3ccccc3O1)CC2 (configuration not stated)
inactive: [1] | [2] | [6]

CN(C)C(=O)Oc1cc(OC(=O)N(C)C)cc(C(O)CNC(C)(C)C)c1 (configuration not stated)
inactive: [1] | [3] | [6]

c1ccc(C2(c3ccccc3)CC2C2=NCCN2)cc1 (configuration not stated)
inactive: [1] | [7] | [5]

COc1cc(CC(C)N)cc2c1OCO2 (configuration not stated)
inactive: [1] | [3] | [7] | [4] | [6]

O=NN1CCCCC1
inactive: [1] | [3] | [7] | [4] | [5] | [6]

O=C(CCl)C(Cl)Cl
active: [7] 6.25 µM | [4] 29 µM | [6] 26.1 µM
inactive: [1] | [5]

CCCCCCCCP(=O)(O)O
inactive: [1] | [3] | [6]

CCCCCCCC(=O)Cl
inactive: [1] | [2] | [4] | [5] | [6]

c1ccc(CN2CCNCC2)cc1
inactive: [1] | [3] | [4]

C[C@H](CN1CCOCC1)C(C(=O)N1CCCC1)(c1ccccc1)c1ccccc1
inactive: [1] | [7]

CCN(CC)CCOC(=O)C(C)(c1ccccc1)c1ccccc1
inactive: [1] | [7] | [4]

COC(=O)c1ccc(CBr)cc1
inactive: [1] | [2] | [5] | [6]

BrCCCCCCBr
inactive: [1] | [3]

Brc1ccccc1
inactive: [1] | [7] | [5]

ClC(Cl)=C(Cl)Cl
inactive: [1] | [7] | [4] | [5] | [6]
